92 compounds from PubChem BioAssay AID1986 (Sanford-Burnham Center for Chemical Genomics, 2009) can be followed below.

The nature of the assay: cell-free HIV fusion peptide-binding blockers – biochemical, uHTS, fluorescence dequenching, primary screen (AID 1986). The following applies: 30 min, stronger effect = higher value.
The mark [1] stands for this setting: measured here: repeat confirmation average inhibition, at 18.6 µM.

Hit rate of the full screen: of about 290,000 compounds, about 890 (0.31%) were called active. No stated cut-off is given here; in the data, active means inhibition mostly above about 52% (no sharp cut-off); inactive means mostly below about 76%. The entries come from a sample that favours actives as a whole.

For `O=C(O)c1ccc(COc2ccccc2/C=C2\NC(=O)N(Cc3ccccc3)C2=O)cc1`, for the setting “at 20 µM”, the inhibition is 31.4% (inactive).
The same measure, in the same setting: in the case of `COc1ccc(-c2cc(-c3ccco3)[nH]c(=O)c2C#N)cc1OC` it was 40.7% (inactive); in that of `CCOc1cc(/C=C2/C(=N)N3N=C(CC)SC3=NC2=O)ccc1OC(=O)c1ccco1`, 12.4% (inactive); in that of `COc1cc(N2CCCC2)c(OC)cc1/C=C(/C#N)c1ccc(Br)cc1`, -0.2% (inactive).
Still for that read-out and setting: then `CCOC(=O)/C(C#N)=C/c1ccc(-c2ccsc2C(=O)OC)o1`, with 61.4% (active).
On the same count and under the same terms, then `O=C1CC(NNC(=O)c2ccccc2)C(=O)N1` (configuration not stated), with -0.3% (inactive); and `O=S(=O)([N-]c1nc2ccccc2nc1-[n+]1ccc(-c2ccncc2)cc1)c1ccccc1`, with 83.2% (active); and `Cn1c(COc2ccccc2)nnc1SCC(=O)NCc1ccccc1`, with -0.1% (inactive).
As for `O=C(N/N=C/c1cccs1)/C(=C/c1ccccc1)NC(=O)c1ccccc1`, the inhibition (at 20 µM) was 1.7% (inactive).
The same measure, in the same setting: then `COc1ccccc1NS(=O)(=O)c1ccc(NN=C2CCCCC2)c([N+](=O)[O-])c1`, with -1.4% (inactive); and `O=C(Nc1sc2c(c1C(=O)O)CCC2)c1ccccc1`, with 12.1% (inactive); and `COc1ccc(OC)c(-c2oc3ccccc3c(=O)c2O)c1`, with -0.8% (inactive).
The same measure, in the same setting: in the case of `CC1CCCN(C2(O)C(=O)Nc3ccc(Cl)cc32)C1` (configuration not stated) it was -0.9% (inactive); in that of `O=C(Nc1cccc(Oc2ccc(C(=O)O)c(C(=O)O)c2)c1)c1ccc(-c2ccccc2)cc1`, 75.5% (active).
On the same count and under the same terms, in the case of `COC(=O)c1sccc1NC(=O)Nc1ccc(OC)cc1` it was 1.8% (inactive).
In the case of `O/C(=C\c1nc2ccccc2[nH]1)c1cccs1`, the inhibition (at 20 µM) is 14.3% (inactive).
On the same count and under the same terms, in the case of `COc1cc(/C=C2\SC(=Nc3ccccc3OC)NC2=O)ccc1O` it was 8.2% (inactive).
Still for that read-out and setting: in the case of `O=C(Nc1cccc(Cl)c1)c1cc(N=Nc2ccc([N+](=O)[O-])cc2Cl)ccc1O` it was 52.8% (active); in that of `Cn1c(N=Nc2ccccc2)nc2ccccc21`, 101% (active).
Regarding `O=C(O)Cc1cc(I)c(Oc2ccc(O)c(I)c2)c(I)c1`, the inhibition is 68.9% (inactive) (at 20 µM) and 33.9% under setting [1].
In the case of `O=[N+]([O-])c1cccc(S(=O)(=O)c2ccc(N3CCCCC3)c([N+](=O)[O-])c2)c1`, for the setting “at 20 µM”, the inhibition is 2.4% (inactive).
For the compound `Cc1cc(C)c[n+](-c2nc3ccccc3nc2[N-]S(=O)(=O)c2ccc(Br)s2)c1`, the inhibition (at 20 µM) was 26.7% (inactive).
Same read-out and setting: then `Cc1c(OCC(=O)OC(C)(C)C)ccc2c3c(c(=O)oc12)CCC3`, with 1.6% (inactive); and `NC(=O)N/N=C/c1c(Sc2nnnn2-c2ccccc2)nc2ccccn2c1=O`, with 0% (inactive); and `Cc1cc(C)c2c(c1)NC(C(=O)O)C1CC=CC21` (configuration not stated), with 60.2% (active).
On to `COC(=O)c1cc(N2CCNCC2)nc2ccccc12`, for which the inhibition (at 20 µM) is 6.8% (inactive).
On the same count and under the same terms, then `CC1(C)CC(NCc2cccc([N+](=O)[O-])c2)CC(C)(C)N1`, with -1.8% (inactive); and `COc1c2ccccc2c(OC)c2ccccc12`, with 1.5% (inactive).
On the same count and under the same terms, then `COc1ccc(-n2c(C)cc(/C=C3\C(=N)N4N=C(CC(=O)N5CCOCC5)SC4=NC3=O)c2C)cc1`, with 20.1% (inactive); and `CC1=C(C#N)c2nc(N)c(C#N)c(C)c2/C1=C\c1ccc(C)cc1`, with 15.6% (inactive); and `O=C1NC(=S)N(C(=O)c2ccc(F)cc2)/C1=C/c1cccnc1`, with 4.6% (inactive).
The same measure, in the same setting: in the case of `O=C(Cn1cccc1C(=O)c1ccccc1)NCc1ccc2c(c1)OCO2` it was -0.1% (inactive).
As to `O=c1cc2oc3cc(O)c(O)cc3c(-c3ccccc3[N+](=O)[O-])c-2cc1O`, the inhibition (at 20 µM) is 34.3% (inactive).
Consider `Cc1cc[n+](-c2[nH]c(=O)sc2/C=N/N=C(\[O-])c2ccccc2)cc1C`, for which the inhibition (at 20 µM) was 116% (active) and the inhibition under setting [1] is 93.6%.
Consider `Cc1cccc2c(N=O)c(O)[nH]c12`, for which the inhibition (at 20 µM) is 17.9% (inactive).
For the compound `COCCNC(=S)N1CCN(c2cccc(C(F)(F)F)c2)CC1`, the inhibition (at 20 µM) is -0.5% (inactive).
Same read-out and setting: in the case of `CCCc1ccc(Oc2coc3cc(OCC(=O)Nc4ccccc4C)ccc3c2=O)cc1` it was -2.2% (inactive); in that of `CC(=O)NS(=O)(=O)c1ccc(N=c2ssc3c2-c2ccc(C)cc2NC3(C)C)cc1`, 52.5% (active).
Still for that read-out and setting: then `CCOc1cccc(C(=O)Nc2cccc(C(C)=O)c2)c1`, with -0.2% (inactive); and `CSCC(C)N1CCC(Oc2cccc(C(=O)NCc3ccccn3)c2)CC1` (configuration not stated), with 17% (inactive).
In the case of `COc1ccccc1CNC(=O)C1CC(c2ccccc2C(F)(F)F)=NO1` (configuration not stated), the inhibition (at 20 µM) is 0.6% (inactive).
Same read-out and setting: in the case of `Cc1ccc(/C=C2/NC(=O)N(Cc3ccccc3)C2=O)s1` it was 36.8% (inactive); in that of `O=C(C[n+]1ccc(C(=O)NCc2ccccc2)cc1)c1ccc(Cl)cc1`, 1.3% (inactive); in that of `Cc1cccc(NC(=O)CN2C(=O)N/C(=C/c3ccc(-c4cccc(C(=O)O)c4C)o3)C2=O)c1`, 28.4% (inactive).
The same measure, in the same setting: then `Nc1nnc(CC(=O)N/N=C/c2cc([N+](=O)[O-])cc(Br)c2O)s1`, with 61.2% (active); and `CSc1ccccc1C(=O)NCC(c1ccco1)N(C)C` (configuration not stated), with -2.2% (inactive); and `CCC(CCC(=O)Nc1cccc(C(=O)O)c1)C(=O)O` (configuration not stated), with -0.2% (inactive).
Same read-out and setting: then `COc1ccc(C2CC(=O)c3cnc(NC(=O)c4cccc(OC)c4)nc3C2)cc1` (configuration not stated), with 5.8% (inactive); and `Cc1ccc(O)c(C(=O)c2cc(C#N)c(=O)n(-c3nccs3)c2)c1`, with 143% (inactive).
With `Cc1nc2c(C(=O)NCCc3ccccc3)c[nH]n2c(=O)c1Cl`, where the note is “at 20 µM”, the inhibition was 5.3% (inactive).
For `CC1C/C(=C/c2cccs2)C(=O)/C(=C/c2cccs2)C1` (configuration not stated), where the note is “at 20 µM”, the inhibition was 68.1% (active).
Still for that read-out and setting: then `COc1cc(/C=C2/C(=N)N3C(=NC2=O)SN=C3S(=O)(=O)C(C)C)ccc1OC(=O)c1ccco1`, with 37.9% (inactive); and `O=C(O)c1cccc(N2C(=O)/C(=C/c3ccc(SCc4ccc(Cl)cc4)o3)SC2=S)c1`, with 63% (active).
For the compound `Cc1cccc(NC(=O)CN2C(=O)S/C(=C\c3ccc(-c4cccc(C(=O)O)c4C)o3)C2=O)c1`, the inhibition (at 20 µM) was 55.2% (active).
Regarding `CCOC(=O)CCSc1nc(C)cc(C(F)(F)F)c1C#N`, the inhibition was 82% (active) (at 20 µM) and 50.9% under setting [1].
`COCCCN(C(=O)c1ccco1)c1nc(-c2ccc(OC)cc2)cs1`: the inhibition (at 20 µM) was 2.9% (inactive).
Same read-out and setting: in the case of `COc1ccc(-n2c(O)c(/C=N/NS(=O)(=O)c3ccc(C)cc3)c3ccccc3c2=O)cc1OC` it was 152% (inactive); in that of `COC(=O)[C@H](Cc1ccccc1)NC(=O)N1Cc2ccccc2C[C@H]1C(=O)OC`, 1.3% (inactive); in that of `Cc1ccc(C=C2C(Cl)=C(Cl)C(Cl)=C2Cl)cc1`, 53.9% (active).
The same measure, in the same setting: then `COC(=O)/C=c1/sc2nc3ccccc3n2c1=O`, with 6.3% (inactive); and `O=C(NCCCCc1ccccc1)C1CCCC1`, with -0.4% (inactive); and `Cc1ccccc1C(=O)Nc1ccc(S(=O)(=O)Nc2onc(C)c2C)cc1`, with 0.8% (inactive).
The same measure, in the same setting: in the case of `O=C(CSc1nnc(C2CCCCC2)o1)Nc1ccccc1Cl` it was 2.8% (inactive).
Regarding `Cc1ccc(N=C2NC(=O)/C(=C/C=C/c3ccco3)S2)cc1`, the inhibition reads like this: (at 20 µM) 52.6% (inactive); under setting [1], 1.5%.
As to `Cc1ccc(S(=O)(=O)CCSc2cccc(C(=O)O)c2)cc1`, under “at 20 µM”, the inhibition is 0.9% (inactive).
Still for that read-out and setting: then `COc1ccc(CN2C(=O)Cc3c2nc(N)c2c(N)nc(N4CCCCC4)c(C#N)c32)cc1`, with 23.9% (inactive); and `COc1cc2nc(CN3CCN(C(c4ccccc4)c4ccccc4)CC3)[nH]c(=O)c2cc1OC`, with 2.2% (inactive).
Same read-out and setting: then `CCN(CC)c1ccc(/C=C/c2nc3ccccc3s2)cc1`, with 53% (active).
Same read-out and setting: in the case of `N#Cc1c(N)sc2c1CCN(CCc1ccccc1)C2` it was 8.1% (inactive).
For the compound `Nc1nc(-c2ccco2)c(-c2ccco2)s1`, the inhibition (at 20 µM) was 1.2% (inactive).
The same measure, in the same setting: then `COc1ccccc1/C=C(/C(=O)NCCCn1ccnc1)c1ccccc1`, with 0.9% (inactive).
Still for that read-out and setting: then `CCN1/C(=C\C=C(C(C)=O)C(C)=O)Sc2ccccc21`, with 148% (inactive).
In the case of `CC1=CSC2=NC(=O)/C(=C\c3cccn3-c3ccccc3)C(=N)N12`, the inhibition (at 20 µM) was 8.7% (inactive).
Still for that read-out and setting: then `O=C(CSc1nnc(SCc2ccccc2)s1)N/N=C/C=C/c1ccco1`, with 33.4% (inactive); and `O=C(N/N=C/c1ccccn1)c1cc(C2CC2)[nH]n1`, with -0.3% (inactive); and `O=[N+]([O-])c1ccc(/C=N\NS(=O)(=O)c2ccc(F)cc2)o1`, with 1.3% (inactive).
Same read-out and setting: then `COC/C=C/C1=CC2=CC(=O)C(C)(OC(=O)c3ccco3)C(=O)C2=CO1` (configuration not stated), with 51% (active); and `Oc1c(Br)cc(Br)cc1/C=N/n1c(-c2ccccc2)n[nH]c1=S`, with 20.3% (inactive); and `CCCn1c(=O)c2sccc2n2c(CCCC(=O)NCc3cccnc3)nnc12`, with -1.5% (inactive).
Turning to `Cc1[nH]c(=O)[nH]c(=O)c1S(=O)(=O)N1CCCC(C(=O)NCCC2=CCCCC2)C1` (configuration not stated), the inhibition (at 20 µM) is 0.7% (inactive).
As for `COc1cc(OC)cc(C(=O)N2CCN(C(=O)c3ccc(-c4ccccc4)cc3)CC2)c1`, the inhibition (at 20 µM) is -0.7% (inactive).
Same read-out and setting: then `CC(C)N(C(=O)Cn1cc(S(=O)(=O)CC(=O)NC2CCCCC2)c2ccccc21)C(C)C`, with -0.7% (inactive); and `CCC(C)NC(=O)c1ccccc1NC(=O)COc1ccc(OC)cc1` (configuration not stated), with 1% (inactive); and `O=C1NC(=O)/C(=C\c2ccccc2OCc2ccccc2)S1`, with 47.5% (inactive).
Same read-out and setting: in the case of `Cc1oc2cc([N+](=O)[O-])c(O)c([N+](=O)[O-])c2c1C(=O)c1ccc(Br)cc1` it was 51% (active).
Still for that read-out and setting: then `CC1(C)NC(=O)N(CC(O)CN(Cc2ccccc2)Cc2ccccc2)C1=O` (configuration not stated), with 0.1% (inactive); and `O=C1N=C(N2CCN(c3ccccc3)CC2)S/C1=C\c1ccco1`, with 0.9% (inactive); and `COc1ccccc1N=C1NC(=O)/C(=C/c2ccc(N(C)C)cc2)S1`, with 52.4% (active).
Turning to `Oc1sc(C=Nc2ccc(F)cc2)c2ccccc12`, the inhibition is 55% (inactive) (at 20 µM) and 23% under setting [1].
In the case of `O=C(CCl)Nc1cc(S(=O)(=O)N2CCOCC2)ccc1N1CCOCC1`, the inhibition (at 20 µM) is 1% (inactive).
Consider `N#C/C(=C/c1ccccc1OCc1ccc(F)cc1)c1ccc(C(=O)O)cc1`, for which the inhibition (at 20 µM) is 31% (inactive).
The same measure, in the same setting: then `O=C1OC(c2ccc(F)cc2)=C/C1=C\c1ccc([N+](=O)[O-])o1`, with 77.6% (active).
